Data from paper PMC4336329 (PLoS ONE, 2015).
Out of some 310,000 compounds screened, about 14,000 (4.5%) showed an effect of 50% or more. The effect is printed as a negative number. The sample as a whole holds a higher share of strong results than the screen did.

Target: human ether-à-go-go-related gene (hERG) potassium channel (human, UniProt Q12809)
Assay: primary screen, population patch clamp on CHO cells stably expressing hERG; higher = less effect of the substance
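Note: peak tail current of the secondary pulse compared with the same well before compound.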

human ether-à-go-go-related gene (hERG) potassium channel, sequence (Q12809 whole entry, looked up): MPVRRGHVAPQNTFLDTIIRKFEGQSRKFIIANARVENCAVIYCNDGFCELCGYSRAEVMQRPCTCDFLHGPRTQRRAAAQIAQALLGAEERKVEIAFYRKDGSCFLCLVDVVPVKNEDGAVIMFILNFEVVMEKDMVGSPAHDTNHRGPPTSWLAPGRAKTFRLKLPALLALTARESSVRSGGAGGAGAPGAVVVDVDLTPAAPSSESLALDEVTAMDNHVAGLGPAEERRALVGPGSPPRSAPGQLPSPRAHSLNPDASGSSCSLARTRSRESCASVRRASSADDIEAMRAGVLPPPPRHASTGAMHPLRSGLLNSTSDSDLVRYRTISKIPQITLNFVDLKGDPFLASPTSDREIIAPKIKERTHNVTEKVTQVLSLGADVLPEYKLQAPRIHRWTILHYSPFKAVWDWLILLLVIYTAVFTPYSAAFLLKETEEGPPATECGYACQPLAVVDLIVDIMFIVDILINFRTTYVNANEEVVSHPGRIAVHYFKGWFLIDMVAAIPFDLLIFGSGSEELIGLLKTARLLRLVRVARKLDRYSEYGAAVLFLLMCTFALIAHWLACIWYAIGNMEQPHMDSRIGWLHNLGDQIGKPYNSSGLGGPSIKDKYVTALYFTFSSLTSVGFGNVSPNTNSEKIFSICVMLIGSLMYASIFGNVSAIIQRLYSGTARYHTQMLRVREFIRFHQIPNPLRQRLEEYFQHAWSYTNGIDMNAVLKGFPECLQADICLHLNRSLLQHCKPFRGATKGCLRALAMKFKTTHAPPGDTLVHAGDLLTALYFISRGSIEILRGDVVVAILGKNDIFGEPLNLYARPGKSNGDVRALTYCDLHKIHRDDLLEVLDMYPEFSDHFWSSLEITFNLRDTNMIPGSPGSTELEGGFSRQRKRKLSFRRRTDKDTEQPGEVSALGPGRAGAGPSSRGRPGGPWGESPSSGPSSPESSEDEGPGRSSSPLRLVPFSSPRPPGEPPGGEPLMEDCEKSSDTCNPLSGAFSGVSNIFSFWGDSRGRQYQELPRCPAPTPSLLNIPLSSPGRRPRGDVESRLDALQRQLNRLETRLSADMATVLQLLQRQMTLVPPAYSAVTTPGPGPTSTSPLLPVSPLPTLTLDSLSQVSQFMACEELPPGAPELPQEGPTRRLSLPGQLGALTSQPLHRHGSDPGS

Row | SMILES | hERG current change (%, negative = inhibition) at 10uM [%]
1 | CN1CCN(CC(O)(c2ccc(Cl)cc2)c2ccc(Cl)cc2)CC1 | -73.3
2 | Cc1onc(-c2ccccc2Cl)c1C(=O)Nc1nnc(-c2ccc(Cl)cc2Cl)s1 | 17
3 | Cn1c(=O)c2c(nc(NCc3ccco3)n2CC(O)CO)n(C)c1=O (centres unmarked) | 22.1
4 | COc1ccc(NC(NC(=O)c2cccnc2)C(Cl)(Cl)Cl)cc1 (centres unmarked) | 29.3
5 | O=C(NCCOC(=O)c1ccccc1)c1ccccc1 | 10.2
6 | COc1ccc(NC(=O)c2ccc(CN3CCN(c4ccccc4)CC3)cc2)cc1 | -9.47
7 | CCn1c(SCc2c(Cl)cccc2Cl)nnc1-c1nn(-c2ccccc2)ccc1=O | -66.1
8 | CC(=O)c1ccc(OCC(O)CN2CCC(C)CC2)cc1.Cl (centres unmarked) | -31.6
9 | CC(=O)c1ccc(S(=O)(=O)N2CCN(c3nc(-c4cccnc4)nc4ccccc34)CC2)cc1 | -40.4
10 | COc1ccc(CN(C2CCCC2)S(=O)(=O)c2ccc(-n3cnnn3)c(OC)c2)cc1OC | -28.1
11 | NC(=O)Cn1c(=O)n(CCCC(=O)NC2CCN(Cc3ccccc3)CC2)c(=O)c2ccccc21 | -6.48
12 | Cl.O=C(O)C1=CCCNC1 | -54.4
13 | O=C(OCC(=O)N1CCCCC1)c1ccc2c(c1)C(=O)N(Cc1ccco1)C2=O | -28
14 | Cc1cc(C(F)F)n2nc(C(=O)Nc3sc4c(c3C#N)CCC4)nc2n1 | 18.3
15 | CN(CCCOc1ccccc1Br)Cc1ccccc1 | -22.1
16 | CCOC(=O)C1CCCN(C(=O)c2sc3nc(-c4ccc(F)cc4)cn3c2C)C1 (centres unmarked) | -72.9
17 | N#Cc1sc2nc3c(c(-c4ccco4)c2c1N)CCCC3 | -3.21
18 | O=C(C1CC1)N1CCc2cc(Br)cc(S(=O)(=O)NCc3ccco3)c21 | -41
19 | CCOC(=O)Cn1c(COc2ccccc2OC)[n+](C)c2ccccc21 | 7.4
20 | C/C(=N/n1cnnc1)c1cccnc1 | -0.855
21 | CCCNC(=O)CS(=O)(=O)Cc1nc(-c2cccc(OC)c2)oc1C | -70
22 | COc1cc(C(C)=O)ccc1OCC(=O)Nc1ccc(C)c(S(=O)(=O)N2CCCCCC2)c1 | -26.3

Row | SMILES | hERG current change (%, negative = inhibition) at 10uM [%]
23 | Cc1ccccc1OCC(O)CN1CCC(C)CC1.Cl (centres unmarked) | -34.1
24 | CCCCCCCN1C2=NCCCN2c2ccccc21.Cl | -58.5
25 | Cc1[nH]c(=O)[nH]c(=O)c1S(=O)(=O)N1CCOCC1 | 3.26
26 | Cc1ccc(Nc2cc(C)nc3ccccc23)c(C)c1 | -42.8
27 | C/C(=N\NC(=O)Cc1ccccc1)c1cccs1 | -4.86
28 | CCCN(CCC)CCCNC(=O)c1cn(-c2ccc(OC)cc2)c(=O)c2ccccc12 | -48
29 | COCCCn1c(SCC(=O)NC2CCCCC2)nnc1-c1ccncc1 | 19.8
30 | CCCNC(=O)C1(CC2CC(c3ccccc3)=NO2)CCN(C(=O)OC(C)(C)C)CC1 (centres unmarked) | -48.6
31 | O=C(CSc1nc(=O)n(CCCN2CCOCC2)c2c1CCCC2)Nc1ccc(F)cc1F | -22.6
32 | COCCNC(=O)Cn1cc(/C=C2\C(=O)NC(=O)N(c3ccccc3F)C2=O)c2ccccc21 | 17
33 | COC(=O)Cn1c(CN2CCOCC2)nc2c1c(=O)[nH]c(=O)n2C | 3.43
34 | COc1ccc(-n2c(SCC(N)=O)nc3sc4c(c3c2=O)CCC4)cc1 | -16.9
35 | C=CCn1cc(C=C2C(=O)N(C)C(=O)N(C)C2=O)c2ccccc21 | 23.9
36 | Cc1cc(C)cc(NC(=O)CSc2nc(=O)n(CCCN3CCOCC3)c3c2CCCC3)c1 | -55.2
37 | O=C(Cn1cc[n+](CC(=O)c2ccc(Cl)cc2Cl)c1)c1ccc(Cl)cc1Cl.[Br-] | -61.5
38 | COc1ccc(/C=C/C(=O)N(c2ccccn2)C2CCCCC2)cc1OC | -6.44
39 | CCOc1ccccc1NC(=S)N1CCC(NC(=O)NC23CC4CC(CC(C4)C2)C3)CC1 | -13.7
40 | CC(=O)N1CCc2c(sc(NC(=O)C3CCCN3S(=O)(=O)c3cccs3)c2C(N)=O)C1 (centres unmarked) | -2.88
41 | COCCn1c(SC(C)C(=O)NCC2CCCO2)nc2scc(-c3ccc(F)cc3)c2c1=O (centres unmarked) | -66.5
42 | N#Cc1ccccc1Oc1ccccc1C=O | -16.8
43 | COc1ccc(-c2c[n+]3c(n2-c2ccc(C)cc2)CCCCC3)cc1.[Br-] | -48.2
44 | Cc1nc2ncnn2c(C)c1CCC(=O)N1CCN(c2ccccn2)CC1 | -33.3
